# Rows were chosen to be rich in hits. Some 2.7% of all compounds tested hit in one or more screens of this group.
# MsrA act: bovine MsrA enzyme activators, primary screen, biochemical, absorbance, HTS; actives 0.3% (n = 360,000); purified bovine MsrA, absorbance read-out; AID 602163, 2012; activation, % at 10.6 µM; in the data active means activation above about 7.5%;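 further: 0% = vehicle and 100% = reference activator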
# rCAG binder: binders of r(CAG) RNA repeats, primary screen, biochemical, fluorescence | r(CAG) RNA repeat, TO-PRO-1 dye displacement fluorescence | inhibition, % at 3 µM | actives 1.3% (n = 370,000) | AID 651821, 2012;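 active means inhibition above the plate cutoff, the mean of all test compounds on that plate plus 3 SD, cut at about 35% in these data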;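 further: 0% = DMSO alone and 100% = 100 µM mitoxantrone as full dye displacement; higher means more dye released from RNA so lower well fluorescence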
# NadD inh: inhibitors of S. aureus NadD, primary screen, biochemical, colorimetric, uHTS; Nicotinate-nucleotide adenylyltransferase NadD (Staphylococcus aureus N315); purified NadD enzyme, colorimetric absorbance read-out; inhibition, % at 20 µM; actives 0.78% (n = 360,000); AID 602399, 2012; in the data active means inhibition above about 26%
# MsrA inhibitor: bovine MsrA enzyme inhibitors, primary screen, biochemical, absorbance, HTS | Methionine sulfoxide reductase A (Bos taurus) | purified bovine MsrA, absorbance read-out | inhibition, % at 15.5 µM | actives 0.75% (n = 360,000) | AID 651718, 2012; in the data active means inhibition above about 4.5%;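 further: 0% = vehicle wells with enzyme and 100% = reference inhibitor wells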
# NadD conf: inhibitors of S. aureus NadD, confirmation, biochemical, colorimetric, single concentration; inhibition, % at 20 µM; actives 13% (n = 2,000); shares compounds with NadD inh; AID 624309, 2012; purified S. aureus NadD, colorimetric enzyme assay; in the data active means inhibition mostly above about 42%, no sharp cut-off; inactive means mostly below about 42%
# * marks the source's active call; other numbers are inactive results; . = no result shown.
SMILES,MsrA act,rCAG binder,NadD inh,MsrA inhibitor,NadD conf
N#CC1=C(S)N=C(N)C(c2nc(-c3ccccc3)cs2)C12CCCCC2 (centres undefined),-2.8,11.9,52.0*,0.3,75.2*
O=C(Nc1ccc2oc(-c3cccc4ccccc34)nc2c1)c1ncn[nH]1,-1.1,6.7,26.8*,2.0,-1.6
CCCCN(C)C/C(O)=C(\C#N)c1nc(-c2ccccc2)cs1,-11.4,6.2,0.8,0.9,.
COc1cccc(OC)c1C(=O)NCCc1ccccc1,-7.5,-2.1,-4.0,-0.1,.
Cc1ccc(C)c(NC(=O)CCc2ccc(S(=O)(=O)NC3CCCCC3)cc2)c1,-8.4,-1.8,-6.0,0.5,.
CN(CC(=O)Nc1ccc(F)cc1)C(=O)c1cc(-c2ccco2)nc2ccccc12,-3.1,30.5,40.6*,0.6,26.4
COc1ccc(N=Cc2cc(Cc3ccccc3Cl)cc([N+](=O)[O-])c2O)cc1OC,-13.7,.,15.6,.,.
COc1ccc(-c2nc(=S)c3c([nH]2)Oc2ccc(C)cc2C3)cc1O,-5.8,17.8,30.2*,0.1,11.2
O=C(NN1C(=O)c2ccccc2C1=O)c1ccccc1[N+](=O)[O-],-2.7,0.3,-3.8,-0.7,.
CN(C)/C=C/c1onc(-c2c(Cl)cccc2Cl)c1C#N,-5.0,11.3,2.4,1.0,.
Cc1cc(C)c(NC(=O)CSc2nc3ccc(NC(=O)CSc4nnnn4Cc4ccccc4)cc3s2)c(C)c1,-1.3,28.3,47.2*,0.7,-3.3
Cc1sc(NC(=O)Cc2ccc3c(c2)OCO3)nc1-c1ccc2c(c1)CCN2C(=O)c1ccc(F)cc1,-8.2,14.0,35.4*,0.3,27.9
Nc1cc(N)cc(C(=O)OCC(=O)Nc2cc(S(=O)(=O)N3CCCCC3)ccc2Cl)c1,-5.7,17.0,31.1*,-0.4,17.6
CC(C)c1ccc(Nc2nnc(SCC(=O)Nc3ncc(S(=O)(=O)c4ccc([N+](=O)[O-])cc4)s3)s2)cc1,-2.1,8.2,36.3*,-0.1,9.0
NS(=O)(=O)c1ccc(N=Nc2c(O)ccc3ccccc23)cc1,-1.1,21.3,0.4,0.8,.
Cc1ccc(-c2cc(C(F)F)n3ncc(C(=O)N4CCN5CCCC5C4)c3n2)cc1 (centres undefined),-9.0,-2.3,6.1,0.9,.
CCOC(=O)c1cc2c(=O)n3ccccc3nc2n(Cc2ccco2)c1=NC(=O)c1cccc(OC)c1,-3.0,1.8,44.8*,0.4,7.9
Nc1ccc(Cl)c(S(=O)(=O)Nc2ccc(Cl)cc2)c1,-2.8,4.2,5.3,0.5,.
Cc1ccc(-c2nc3c4ccccc4ccn3c2Cc2ccccc2C(F)(F)F)cc1,-2.6,5.2,30.6*,-0.1,18.5
Cc1ccc(C)c(N2CCN(C(=O)c3ccc4nc(-c5ccco5)c(-c5ccco5)nc4c3)CC2)c1,1.1,29.4,63.7*,2.6,12.1
O=[N+]([O-])c1ccc(Nc2nc(N/N=C/c3cccc(F)c3)nc(N3CCCC3)n2)cc1,-2.6,20.5,38.3*,1.3,-3.0
Cc1ccc(-n2c(SCC(=O)Nc3ccc(N4CCOCC4)cc3)nc3ccccc3c2=O)cc1,-2.9,9.3,9.9,2.3,.
COc1cccc(/C=N/n2c(-c3cc(C)[nH]n3)n[nH]c2=S)c1,-0.6,-3.1,4.0,-0.4,.
CC(c1ccco1)N(C(=O)c1ccccc1NS(=O)(=O)c1cccc([N+](=O)[O-])c1)c1ccccn1 (centres undefined),-4.1,.,11.5,.,.
CCCCN(C)Cc1cc(=O)oc2ccc3ccccc3c12,0.1,-0.5,1.3,-0.6,.
SMILES,MsrA act,rCAG binder,NadD inh,MsrA inhibitor,NadD conf
Cc1cc(C)c2nc(-c3cccnc3)cc(C(=O)NC(C)c3cnn(C)c3C)c2c1 (centres undefined),-4.1,-0.6,-2.0,-0.5,.
COc1ccc(CC(=O)NCC(=O)Nc2ccccc2Br)cc1,-6.4,2.3,-5.6,-0.5,.
Cc1cccc(/C=N/NC(=O)c2cc(-c3cccnc3)nc3c2c(C)nn3-c2ccccc2)c1,-4.1,2.9,36.5*,-1.3,6.9
O=C(CSc1nc2ccc(NC(=O)CSc3nnnn3Cc3ccccc3)cc2s1)Nc1ccccc1,-0.5,15.4,19.1,-0.9,.
COc1ccccc1C(CNC(=O)c1ccc(NS(=O)(=O)c2ccc3c(c2)OCCO3)cc1)N(C)C (centres undefined),2.7,-2.0,-11.4,0.2,.
Cc1ccc(C)c(S(=O)(=O)N2CCCOC2CNC(=O)C(=O)NCCc2ccco2)c1 (centres undefined),-2.4,-3.4,-5.9,-0.8,.
C=CCn1c(=O)/c(=C/c2ccc(C)o2)s/c1=C(/C#N)C(=O)c1ccccc1,-14.0,25.9,30.3*,-1.1,2.9
O=C(NCCN1CCOCC1)c1ccc(=O)n(Cc2ccc(Cl)cc2)c1,-3.3,-4.4,4.1,-0.2,.
Cc1cc(C)nc(N/N=C/c2cc3c(cc2[N+](=O)[O-])OCO3)n1,-4.2,0.9,0.2,1.2,.
O=S(=O)(NCCN1CCCC1)c1ccc(C(F)(F)F)cc1,-0.9,7.9,-5.9,0.3,.
CC(C)Oc1ccccc1NC(=O)CSc1nccn1C,-1.5,1.3,1.7,-0.8,.
COc1ccc(-c2[nH]ncc2CN2CCC(N3CCSCC3)CC2)cc1F,-3.6,-4.5,-1.7,-1.9,.
CCOC(=O)c1cc(-c2ccc(N3C(c4ccsc4)=Cc4ccccc4C3CC(C)=O)cc2)cc([N+](=O)[O-])c1 (centres undefined),-12.3,7.1,31.6*,1.3,-0.1
Cc1cc(C)n(-c2cc(N3CCN(S(=O)(=O)c4ccc5ccccc5c4)CC3)ccc2[N+](=O)[O-])n1,-2.3,7.1,50.1*,1.2,41.1
O=C(NC(=S)Nc1nc(-c2ccccc2)cs1)c1cncc(Br)c1,-2.9,2.6,32.7*,-1.2,11.3
Cc1ccc2nc(Cl)c(/C=N/NC(=O)CN3CCOCC3)cc2c1,-5.6,-5.5,-0.9,2.2,.
COc1ccc(-c2cc(C(=O)Nc3c(C)n(C)n(-c4ccccc4)c3=O)c3ccccc3n2)cc1,-0.7,8.3,11.4,0.4,.
O=[N+]([O-])c1cc2c(cc1/C=N/Nc1nc(Nc3ccccc3)nc(N3CCCCC3)n1)OCO2,-0.5,4.5,39.4*,-0.2,3.3
CCN(Cc1ccccc1)S(=O)(=O)c1ccc(C(=O)Nc2nnc(-c3ccccc3OC)o2)cc1,-0.6,9.9,54.4*,-0.3,25.5*
Cc1ccc(-c2csc(C3C(N)=NC(S)=C(C#N)C34CCCCC4)n2)cc1 (centres undefined),1.5,23.5,27.5,0.2,.
CNc1ccc(Br)cc(C(=O)/C=C/c2ccc3c(c2)OCO3)c1=O,-5.3,32.8,40.1*,1.2,20.4
O=C(NCCS(=O)(=O)N1CCN(c2ccccc2)CC1)c1cccc(F)c1,-9.4,0.3,-0.5,-0.4,.
CC(/C=N/n1c(-c2cc(C)[nH]n2)n[nH]c1=S)=C\c1ccco1,-0.9,4.2,6.6,-0.2,.
C=CCc1c(C)[nH]c(=S)c(C#N)c1C,-2.9,6.5,33.5*,0.9,24.3

# Bioassay records: PubChem, several laboratories
